Measured values reported in PubChem BioAssay (Tox21).
Records with an inconclusive call do not appear. Entries that show only a call come without a potency. Activity calls are given as the source filed them. Unless noted, the call rests on the fitted dose curve; in most records, active means well fitted curve in the direction sought with a large enough effect in the repeat runs; inconclusive means weak or mixed curves; inactive means no such curve, though single readings can be large; an effect the other way counts as inactive or inconclusive.

Legend:
[1] = target: Aryl hydrocarbon receptor (Homo sapiens) (UniProt P35869); test: qHTS assay to identify small molecule that activate the aryl hydrocarbon receptor (AhR) signaling pathway (AID 743085); further: nearly all actives have a fitted effect of over 15% in size; further: potency means the concentration at half of the fitted maximal effect;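 on activation: HG2L7.5c1 human HepG2 liver cells with stably integrated DRE-driven firefly reporter; series mostly up to about 70 µM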
Aryl hydrocarbon receptor (Homo sapiens), sequence (P35869 whole entry, looked up): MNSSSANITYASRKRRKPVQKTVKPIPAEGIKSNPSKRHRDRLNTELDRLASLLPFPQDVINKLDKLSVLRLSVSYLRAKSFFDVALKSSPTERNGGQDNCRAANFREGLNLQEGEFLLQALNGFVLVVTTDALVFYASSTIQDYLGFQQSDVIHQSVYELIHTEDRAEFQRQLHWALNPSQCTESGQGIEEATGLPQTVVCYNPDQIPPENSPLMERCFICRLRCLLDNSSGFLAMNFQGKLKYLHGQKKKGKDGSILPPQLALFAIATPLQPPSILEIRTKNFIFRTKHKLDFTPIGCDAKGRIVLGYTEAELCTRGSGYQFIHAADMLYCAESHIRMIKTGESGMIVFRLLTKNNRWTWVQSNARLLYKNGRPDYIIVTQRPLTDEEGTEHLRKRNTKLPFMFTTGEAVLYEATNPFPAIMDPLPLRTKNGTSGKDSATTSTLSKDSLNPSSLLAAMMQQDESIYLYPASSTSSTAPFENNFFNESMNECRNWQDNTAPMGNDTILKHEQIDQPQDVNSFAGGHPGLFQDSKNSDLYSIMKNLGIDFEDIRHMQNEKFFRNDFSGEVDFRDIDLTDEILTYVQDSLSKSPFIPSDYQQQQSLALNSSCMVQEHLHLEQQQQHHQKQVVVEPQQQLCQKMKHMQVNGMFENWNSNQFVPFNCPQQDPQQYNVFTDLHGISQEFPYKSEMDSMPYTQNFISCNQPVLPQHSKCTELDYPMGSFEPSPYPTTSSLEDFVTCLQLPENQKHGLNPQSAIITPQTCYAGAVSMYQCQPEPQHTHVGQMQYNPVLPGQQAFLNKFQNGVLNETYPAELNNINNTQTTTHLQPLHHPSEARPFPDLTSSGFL
How it was run: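 AhR agonist activity is inferred from enhanced light output of a DRE-controlled firefly luciferase reporter in HepG2 cells, measured with ONE-Glo following 24 h treatment at 37C.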

[2] = qHTS assay to identify small molecule that activate the aryl hydrocarbon receptor (AhR) signaling pathway - cell viability counter screen (AID 743086); further: nearly all actives have a fitted effect of over 45% in size; further: potency means the concentration at half of the fitted maximal effect
How it was run: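 Cytotoxicity counter screen: CellTiter-Fluor signal (30 min, 37 C) in 4000 HepG2 cells/well carrying the DRE-luciferase reporter, following 24 h compound exposure at 37 C.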

[3] = target: Peroxisome proliferator-activated receptor gamma (Homo sapiens) (UniProt P37231); test: qHTS assay to identify small molecule agonists of the peroxisome proliferator-activated receptor gamma (PPARg) signaling pathway (AID 743094; active means well fitted activation curve with a large enough effect in the signal ratio in the repeat runs, not every such curve was filed as active; the % refers to the signal ratio)
Peroxisome proliferator-activated receptor gamma (Homo sapiens), sequence (P37231 whole entry, looked up): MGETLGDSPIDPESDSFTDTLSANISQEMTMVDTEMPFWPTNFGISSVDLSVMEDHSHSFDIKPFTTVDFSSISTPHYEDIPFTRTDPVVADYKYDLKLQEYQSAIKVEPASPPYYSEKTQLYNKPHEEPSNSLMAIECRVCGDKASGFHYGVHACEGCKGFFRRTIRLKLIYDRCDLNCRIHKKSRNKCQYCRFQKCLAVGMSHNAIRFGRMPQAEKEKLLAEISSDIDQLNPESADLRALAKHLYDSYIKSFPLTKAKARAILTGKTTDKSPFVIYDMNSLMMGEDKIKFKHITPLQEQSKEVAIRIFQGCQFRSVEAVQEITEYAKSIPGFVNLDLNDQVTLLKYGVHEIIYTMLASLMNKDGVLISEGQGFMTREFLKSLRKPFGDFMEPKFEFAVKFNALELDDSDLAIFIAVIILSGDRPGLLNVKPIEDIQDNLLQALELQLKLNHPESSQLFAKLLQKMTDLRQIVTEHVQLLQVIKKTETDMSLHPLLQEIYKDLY
How it was run: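 Following 5 h plating at 37C, PPARg-bla HEK293H cells receive compound or DMSO for 17 h; fluorescence intensity is recorded after LiveBLAzer B/G loading for 1 h at room temperature.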

[4] = target: Peroxisome proliferator-activated receptor gamma (Homo sapiens) (UniProt P37231); test: qHTS assay to identify small molecule antagonists of the peroxisome proliferator-activated receptor gamma (PPARg) signaling pathway (AID 743191; calls by dose curve; further: series mostly up to about 63 µM; nearly all actives have a fitted effect of over 30% in size)
How it was run: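 Beta-lactamase reporter under UAS control in HEK293H PPARg-bla cells; compound treatment 17 h at 37C. Read-out: fluorescence intensity after 1 h room-temperature incubation with LiveBLAzer B/G FRET substrate.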

[5] = qHTS assay for small molecule agonists of the antioxidant response element (ARE) signaling pathway (AID 743202; active means well fitted activation curve with a large enough effect in the signal ratio in the repeat runs, not every such curve was filed as active; the % refers to the signal ratio)
How it was run: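 An ARE-responsive beta-lactamase gene stably integrated in HepG2 cells serves as reporter. After 5 h plating and 16 h compound incubation at 37 C, fluorescence of the B/G FRET substrate was measured.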

[6] = qHTS assay for small molecule agonists of the antioxidant response element (ARE) signaling pathway - cell viability counter screen (AID 743203; calls by dose curve; further: nearly all actives have a fitted effect of over 55% in size)
How it was run: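 Compounds in DMSO were pinned onto ARE-bla HepG2 cells plated 5 hrs earlier at 2,000 cells/well. Sixteen hours later at 37C/5% CO2, CellTiter-Glo was added and luminescence measured after 30 min at room temperature.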

[7] = qHTS assay for small molecule activators of the heat shock response signaling pathway - cell viability counter screen (AID 743209); further: nearly all actives have a fitted effect of over 50% in size
How it was run: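 Counter screen for cytotoxicity in HeLa HSE-bla reporter cells. Treatment was 5 h at 37 C; viability was detected by luminescent ATP assay (CellTiter-Glo) in the same wells as the beta-lactamase read.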

[8] = qHTS assay for small molecule activators of the heat shock response signaling pathway (AID 743210; active means well fitted activation curve with a large enough effect in the signal ratio in the repeat runs, with a control signal flat, not every such curve was filed as active; the % refers to the signal ratio;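 further: HeLa cells with beta-lactamase reporter driven by heat shock elements; series mostly up to about 63 µM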)
How it was run: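 In HSE-bla HeLa cells, 5 h compound incubation (37 C) precedes addition of LiveBLAzer B/G substrate; after 2.5 h at room temperature, fluorescence intensity indicates reporter induction.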

[9] = qHTS assay to identify small molecule agonists of the peroxisome proliferator-activated receptor delta (PPARd) signaling pathway - cell viability counter screen (AID 743211); further: nearly all actives have a fitted effect of over 55% in size
How it was run: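 qHTS cell viability: PPARd-bla HEK293H; 17 h cpd, 37C; CellTiter-Glo, luminescence at 30 min RT.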

[10] = qHTS assay to identify small molecule antagonists of the peroxisome proliferator-activated receptor delta (PPARd) signaling pathway - cell viability counter screen (AID 743213); further: nearly all actives have a fitted effect of over 50% in size
How it was run: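 HEK293H PPARd UAS-bla cells, 5 h pre-incubation, compound + L165041 300 nM final, 17 h 37 C; B/G FRET substrate 2 h RT; then CellTiter-Glo 30 min RT, luminescence.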

[11] = target: Bile acid receptor (Homo sapiens) (UniProt Q96RI1); test: qHTS assay to identify small molecule antagonists of the farnesoid-X-receptor (FXR) signaling pathway (AID 743217; active means well fitted inhibition curve with a large enough effect in the signal ratio in the repeat runs, not every such curve was filed as active; the % refers to the signal ratio)
Bile acid receptor (Homo sapiens), sequence (Q96RI1 whole entry, looked up): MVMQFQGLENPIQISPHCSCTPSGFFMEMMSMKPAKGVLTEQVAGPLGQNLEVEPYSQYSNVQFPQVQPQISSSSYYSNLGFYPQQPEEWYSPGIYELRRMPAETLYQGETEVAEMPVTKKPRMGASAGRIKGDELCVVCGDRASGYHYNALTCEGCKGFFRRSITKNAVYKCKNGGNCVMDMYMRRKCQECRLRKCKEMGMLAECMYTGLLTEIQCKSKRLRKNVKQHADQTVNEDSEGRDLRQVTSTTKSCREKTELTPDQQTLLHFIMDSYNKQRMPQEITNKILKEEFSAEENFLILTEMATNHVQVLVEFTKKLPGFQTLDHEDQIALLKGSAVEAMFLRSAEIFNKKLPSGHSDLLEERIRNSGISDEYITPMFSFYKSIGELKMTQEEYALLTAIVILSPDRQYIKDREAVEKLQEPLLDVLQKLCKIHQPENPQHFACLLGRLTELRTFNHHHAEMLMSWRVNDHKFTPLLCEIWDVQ
How it was run: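 In this cell-based antagonist screen, inhibition of CDCA-driven (50 uM final) UAS-beta-lactamase expression in HEK 293T cells was measured by FRET fluorescence following 16 h compound exposure at 37 °C.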

[12] = qHTS assay to identify small molecule agonists of the farnesoid-X-receptor (FXR) signaling pathway - cell viability counter screen (AID 743218); further: nearly all actives have a fitted effect of over 45% in size
How it was run: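 After 16 h at 37 C with test compounds, FXR-bla HEK 293T cells were given LiveBLAzer B/G substrate for 2 h at RT and then CellTiter-Glo; luminescence was taken after 30 min.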

[13] = target: Bile acid receptor (Homo sapiens) (UniProt Q96RI1); test: qHTS assay to identify small molecule agonists of the farnesoid-X-receptor (FXR) signaling pathway (AID 743220; active means well fitted activation curve with a large enough effect in the signal ratio in the repeat runs, not every such curve was filed as active; the % refers to the signal ratio)
How it was run: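 Beta-lactamase reporter under UAS control in GeneBLAzer FXR HEK 293T cells (5000/well) measured with LiveBLAzer FRET substrate after 2 h at room temperature. Compound exposure lasted 16 h at 37C.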

[14] = target: Peroxisome proliferator-activated receptor delta (Homo sapiens) (UniProt Q03181); test: qHTS assay to identify small molecule agonists of the peroxisome proliferator-activated receptor delta (PPARd) signaling pathway (AID 743212; calls by dose curve)
Peroxisome proliferator-activated receptor delta (Homo sapiens), sequence (Q03181 whole entry, looked up): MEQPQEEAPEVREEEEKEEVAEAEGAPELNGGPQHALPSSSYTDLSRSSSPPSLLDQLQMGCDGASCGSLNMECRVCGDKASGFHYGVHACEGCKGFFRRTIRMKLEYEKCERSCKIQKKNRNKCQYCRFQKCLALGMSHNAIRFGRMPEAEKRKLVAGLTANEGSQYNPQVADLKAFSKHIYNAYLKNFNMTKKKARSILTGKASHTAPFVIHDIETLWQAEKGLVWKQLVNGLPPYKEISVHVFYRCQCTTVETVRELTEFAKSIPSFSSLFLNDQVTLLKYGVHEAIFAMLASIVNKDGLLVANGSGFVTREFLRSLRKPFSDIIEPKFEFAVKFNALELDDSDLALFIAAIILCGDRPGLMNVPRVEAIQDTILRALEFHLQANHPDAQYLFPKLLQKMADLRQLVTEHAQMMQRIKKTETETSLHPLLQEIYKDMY
How it was run: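 HEK293H UAS-bla reporter cells, human PPARd system; compounds delivered in DMSO after 5 h plating, then at 37 C. Beta-lactamase FRET read, 2 h RT substrate step.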

[15] = qHTS assay to identify small molecule antagonists of the farnesoid-X-receptor (FXR) signaling pathway - cell viability counter screen (AID 743221; active means well fitted cell-killing curve with a large enough effect in the repeat runs, not every such curve was filed as active; further: nearly all actives have a fitted effect of over 50% in size)
How it was run: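 After a 5 h settling period, FXR-bla HEK 293T cells receive compound and chenodeoxycholic acid (50 uM final) and incubate 16 h at 37 C; CellTiter-Glo luminescence, read after 30 min at room temperature, reports cell viability.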

[16] = target: Vitamin D3 receptor (Homo sapiens) (UniProt P11473); test: qHTS assay to identify small molecule agonists of the vitamin D receptor (VDR) signaling pathway (AID 743222; calls by dose curve)
Vitamin D3 receptor (Homo sapiens), sequence (P11473 whole entry, looked up): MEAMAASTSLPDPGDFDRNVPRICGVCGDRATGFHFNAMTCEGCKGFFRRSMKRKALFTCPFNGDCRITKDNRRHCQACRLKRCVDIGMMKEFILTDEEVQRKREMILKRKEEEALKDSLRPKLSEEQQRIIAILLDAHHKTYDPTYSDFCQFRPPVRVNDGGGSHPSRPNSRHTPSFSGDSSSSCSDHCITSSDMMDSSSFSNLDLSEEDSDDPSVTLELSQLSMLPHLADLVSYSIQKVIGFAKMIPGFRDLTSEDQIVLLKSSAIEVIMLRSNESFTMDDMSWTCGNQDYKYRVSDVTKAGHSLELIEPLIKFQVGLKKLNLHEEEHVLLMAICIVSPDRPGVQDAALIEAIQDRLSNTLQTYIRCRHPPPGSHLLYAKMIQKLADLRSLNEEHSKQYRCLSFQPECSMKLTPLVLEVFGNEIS
How it was run: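 VDR-bla cells were seeded, left 4 h, treated with compounds in DMSO for 16 h, incubated 2 h at RT with B/G FRET substrate, and read for fluorescence.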

[17] = target: Vitamin D3 receptor (Homo sapiens) (UniProt P11473); test: qHTS assay to identify small molecule antagonists of the vitamin D receptor (VDR) signaling pathway (AID 743223; active means well fitted inhibition curve with a large enough effect in the signal ratio in the repeat runs, not every such curve was filed as active; the % refers to the signal ratio)
How it was run: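 Reporter line VDR-bla; stimulus 1alpha,25-(OH)2 vitamin D3, 3 nM final; compound co-addition, 16 h 37C/5% CO2; LiveBLAzer B/G substrate 2 h RT; fluorescence intensity.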

[18] = qHTS assay to identify small molecule agonists of the vitamin D receptor (VDR) signaling pathway - cell viability counter screen (AID 743224); further: series mostly up to about 63 µM; nearly all actives have a fitted effect of over 50% in size
How it was run: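 Here cell health was gauged by luminescent ATP detection (CellTiter-Glo, 30 min RT) in VDR-bla cells that had been incubated with test compounds for 16 h at 37C and 5% CO2.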

[19] = qHTS assay to identify small molecule antagonists of the peroxisome proliferator-activated receptor gamma (PPARg) signaling pathway - cell viability counter screen (AID 743194); further: nearly all actives have a fitted effect of over 55% in size
How it was run: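 Viability was measured as CellTiter-Glo luminescence in GeneBLAzer PPARg UAS-bla HEK293H cells. These cells had been exposed 17 h at 37 C to compounds together with rosiglitazone at 50 nM final, with the beta-lactamase readout taken in the same wells.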

[20] = target: Peroxisome proliferator-activated receptor delta (Homo sapiens) (UniProt Q03181); test: qHTS assay to identify small molecule antagonists of the peroxisome proliferator-activated receptor delta (PPARd) signaling pathway (AID 743215; active means well fitted inhibition curve with a large enough effect in the signal ratio in the repeat runs, not every such curve was filed as active; the % refers to the signal ratio;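 further: cells stimulated with agonist L165041 at 300 nM final during compound exposure; series mostly up to about 62 µM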)
How it was run: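 With L165041 present at 300 nM final, compounds were incubated 17 h at 37 C on PPARd UAS-bla HEK293H cells. A FRET-based beta-lactamase substrate was then applied for 2 h at room temperature and fluorescence intensity recorded.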

SMILES	Potency [1]	Potency [2]	outcome [3]	outcome [4]	Potency [5]	outcome [6]	outcome [7]	outcome [8]	Potency [9]	Potency [10]	outcome [11]	outcome [12]	outcome [13]	outcome [14]	Potency [15]	outcome [16]	outcome [17]	outcome [18]	Potency [19]	outcome [20]
CC1CCN(CCCC(=O)c2ccc(F)cc2)CC1	inactive	inactive	inactive	inactive	inactive	inactive	inactive	inactive	inactive	inactive	inactive	inactive	inactive							
CCCC(C)C(=O)O (stereo not drawn)	inactive	inactive	inactive	inactive	inactive	inactive		inactive	inactive		inactive	inactive	inactive	inactive	inactive	inactive	inactive	inactive		
OC1OC[C@@H](O)[C@H](O)[C@H]1O (stereo partly drawn)	inactive	inactive	inactive		inactive	inactive	inactive	inactive		inactive		inactive						inactive	inactive	
CCC(=O)c1cccc(Cl)c1	inactive	inactive	inactive	inactive	inactive	inactive	inactive	inactive	inactive	inactive		inactive		inactive	inactive	inactive	inactive			inactive
CCCCN(CCO)CCO	inactive	inactive	inactive		inactive	inactive	inactive	inactive	inactive	inactive					inactive	inactive	inactive	inactive	inactive	
OC[C@H]1O[C@@H]2O[C@H]3[C@H](O)[C@@H](O)[C@@H](O[C@H]4[C@H](O)[C@@H](O)[C@@H](O[C@H]5[C@H](O)[C@@H](O)[C@@H](O[C@H]6[C@H](O)[C@@H](O)[C@@H](O[C@H]7[C@H](O)[C@@H](O)[C@@H](O[C@H]8[C@H](O)[C@@H](O)[C@@H](O[C@H]9[C@H](O)[C@@H](O)[C@@H](O[C@H]1[C@H](O)[C@H]2O)O[C@@H]9CO)O[C@@H]8CO)O[C@@H]7CO)O[C@@H]6CO)O[C@@H]5CO)O[C@@H]4CO)O[C@@H]3CO	inactive	inactive	inactive	inactive		inactive	inactive	inactive	inactive	inactive		inactive				inactive	inactive	inactive		
CSc1ccc(C=O)cc1	inactive	inactive	inactive		inactive	inactive	inactive	inactive	inactive	inactive		inactive		inactive	inactive	inactive	inactive		inactive	inactive
COC(=O)C1=C(C)NC(C)=C(C(=O)OCC(C)=O)C1c1ccccc1[N+](=O)[O-] (stereo not drawn)	8.41 µM (active)	29.8 µM (active)	inactive		inactive	inactive	inactive	inactive	inactive	inactive	inactive	inactive	inactive	inactive	inactive	inactive	inactive	inactive	inactive	inactive
CC(=O)OC(C)(C)C	inactive	inactive	inactive	inactive	inactive	inactive	inactive	inactive	inactive	inactive		inactive		inactive	inactive			inactive		inactive
